Measurements: the supplement of paper PMC10811239

System: LEGO organoid PT (PTEN-/-; TP53-/-)
Assay: bioluminescence (viable cell) signal fold change after vs before treatment, normalised to DMSO (ratio); higher = more tumour cell growth / less inhibition
Conditions: 10 µM; treatment time 6 days
Description: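 Luc2-labelled iPSC-derived glioblastoma-like organoids (LEGOs, genotypes PT = PTEN-/-;TP53-/-, PTCC = plus CDKN2A/B-/-, PTN = plus NF1-/-) were treated with 10 uM drug for 6 days (applied every other day) at 37 C. Bioluminescence imaging was done before treatment and 2 days after the last dose. BLI signals were normalised to the DMSO control on the same day and then to the pre-treatment signal (N=3).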

SMILES	bioluminescence
COc1ccc(C(CN(C)C)C2(O)CCCCC2)cc1.Cl (configuration not stated) [Venlafaxine hydrochloride]	0.615
CN(C)C(=O)Oc1ccc[n+](C)c1.[Br-] [Mestinon]	0.942
CC[C@@H](C(N)=O)N1CCCC1=O [Levetiracetam]	0.803
O=C(O)CCCc1ccc(N(CCCl)CCCl)cc1 [Chloroambucil]	1.03
NCC(CC(=O)O)c1ccc(Cl)cc1 (configuration not stated) [Baclofen]	0.694
CN[C@@H]1C[C@H]2O[C@@](C)([C@@H]1OC)n1c3ccccc3c3c4c(c5c6ccccc6n2c5c31)C(=O)NC4 [Staurosporine]	0.0178
Cc1cccc([C@H](C)c2cnc[nH]2)c1C.Cl [Dexmedetomidine HCl]	0.872
CC(C)c1cccc(C(C)C)c1O [Propofol]	1.34
CC(C)C[C@H]1C(=O)N2CCC[C@H]2[C@]2(O)O[C@](NC(=O)[C@@H]3C[C@@H]4c5cccc6[nH]cc(c56)C[C@H]4N(C)C3)(C(C)C)C(=O)N12.CC(C)[C@@]1(NC(=O)[C@@H]2C[C@@H]3c4cccc5[nH]cc(c45)C[C@H]3N(C)C2)O[C@@]2(O)[C@@H]3CCCN3C(=O)[C@H](Cc3ccccc3)N2C1=O.CC(C)[C@H]1C(=O)N2CCC[C@H]2[C@]2(O)O[C@](NC(=O)[C@@H]3C[C@@H]4c5cccc6[nH]cc(c56)C[C@H]4N(C)C3)(C(C)C)C(=O)N12.CCC(C)[C@H]1C(=O)N2CCC[C@H]2[C@]2(O)O[C@](NC(=O)[C@@H]3C[C@@H]4c5cccc6[nH]cc(c56)C[C@H]4N(C)C3)(C(C)C)C(=O)N12.CS(=O)(=O)O [Dihydroergotoxine mesylate]	0.998
Cl.Cn1c(CCCC(=O)O)nc2cc(N(CCCl)CCCl)ccc21 [Bendamustine hydrochloride]	0.772
CCOC(=O)c1cncn1[C@H](C)c1ccccc1 [Etomidate]	1.09
CCN(C)C(=O)Oc1cccc([C@H](C)N(C)C)c1 [Rivastigmine]	1.31
NCC1(CC(=O)O)CCCCC1 [Gabapentin]	1.08
COc1cc2c(cc1OC)[C@@H]1CC(=O)[C@@H](CC(C)C)CN1CC2.COc1cc2c(cc1OC)[C@H]1CC(=O)[C@H](CC(C)C)CN1CC2 [Tetrabenazine]	0.657
Cc1n[nH]cc1-c1cc2[nH]c([C@@H]3CC4CCN3CC4)nc(=O)c2s1 [Simurosertib]	1.6
CCC1(c2ccc(N)cc2)CCC(=O)NC1=O (configuration not stated) [Aminoglutethimide]	0.724
CCN(C)C(=O)Oc1cccc([C@H](C)N(C)C)c1.O=C(O)[C@H](O)[C@@H](O)C(=O)O [Rivastigmine tartrate]	2.08
